Data reported in PubChem BioAssay (NCATS).
Results filed as inconclusive are left out. Calls of active or inactive are those of the source. The call rests on the fitted dose curve; in most records, active means well fitted inhibition curve with a large enough effect; inconclusive means small, poorly fitted or top-dose-only effect; inactive means flat fitted curve, though single readings scatter.

Assays:
Assay in all cases: qHTS profiling for inhibitors of Plasmodium falciparum proliferation (AID 504749); further: nearly all actives have a fitted effect of over 60% in size
Details in all cases: P. falciparum in erythrocytes, SYBR Green DNA, 72 h; series mostly up to 28.7 µM
CP335 = test system: CP335
In short: (§1)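 SYBR Green fluorescence of parasite DNA, read after lysis and overnight dark incubation, measured growth over 72 h in erythrocyte culture at 0.3% parasitemia and 2.5% hematocrit. Data normalised to DMSO and 0.29 uM artemisinin, with plate-drift correction.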

DFO2036 = test system: DFO2036
In short: as §1

DIV14 = test system: DIV14
In short: as §1

DIV17 = test system: DIV17
In short: as §1

DIV30 = test system: DIV30
In short: as §1

Dd2 = test system: Dd2
In short: as §1

ECU = test system: ECU
In short: as §1

FAB9 = test system: FAB9
In short: as §1

GB4 = test system: GB4
In short: as §1

HB3 = test system: HB3
In short: as §1

ICS = test system: ICS
In short: as §1

JCK = test system: JCK
In short: as §1

N140 = test system: N140
In short: as §1

P93_24 = test system: P93_24
In short: as §1

P94_40 = test system: P94_40
In short: as §1

PAD = test system: PAD
In short: as §1

PC15 = test system: PC15
In short: as §1

PC26 = test system: PC26
In short: as §1

PC49 = test system: PC49
In short: as §1

SC27B = test system: SC27B
In short: as §1

Measured: Potency

O=S(=O)(O)NC1CCCCC1
inactive: CP335 | DFO2036 | DIV14 | DIV17 | DIV30 | Dd2 | ECU | FAB9 | GB4 | HB3 | ICS | JCK | N140 | P93_24 | P94_40 | PAD | PC15 | PC26 | PC49 | SC27B

O=C1NS(=O)(=O)c2ccccc21
inactive: CP335 | DFO2036 | DIV14 | DIV17 | DIV30 | Dd2 | ECU | FAB9 | GB4 | HB3 | ICS | JCK | N140 | P93_24 | P94_40 | PAD | PC15 | PC26 | PC49 | SC27B

Cc1cc(C(C#N)c2ccc(Cl)cc2)c(Cl)cc1NC(=O)c1cc(I)cc(I)c1O (stereo not given)
inactive: CP335 | DFO2036 | DIV14 | DIV17 | DIV30 | Dd2 | ECU | FAB9 | GB4 | HB3 | ICS | JCK | N140 | P93_24 | P94_40 | PAD | PC15 | PC26 | PC49 | SC27B

Oc1cccc(O)c1
inactive: CP335 | DFO2036 | DIV14 | DIV17 | DIV30 | Dd2 | ECU | FAB9 | GB4 | HB3 | ICS | JCK | N140 | P93_24 | P94_40 | PAD | PC15 | PC26 | PC49 | SC27B

O=C(O)c1ccccc1-c1ccc(C(F)(F)F)cc1
inactive: CP335 | DFO2036 | DIV14 | DIV17 | DIV30 | Dd2 | ECU | FAB9 | GB4 | HB3 | ICS | JCK | N140 | P93_24 | P94_40 | PAD | PC15 | PC26 | PC49 | SC27B

Cc1cc(CC(=O)O)n(C)c1C(=O)c1ccc(Cl)cc1
inactive: CP335 | DFO2036 | DIV14 | DIV17 | DIV30 | Dd2 | ECU | FAB9 | GB4 | HB3 | ICS | JCK | N140 | P93_24 | P94_40 | PAD | PC15 | PC26 | PC49 | SC27B

O=C(Oc1ccccc1C(=O)O)c1ccccc1O
inactive: CP335 | DFO2036 | DIV14 | DIV17 | DIV30 | Dd2 | ECU | FAB9 | GB4 | HB3 | ICS | JCK | N140 | P93_24 | P94_40 | PAD | PC15 | PC26 | PC49 | SC27B

CCC(=O)c1ccc(O)cc1
inactive: CP335 | DFO2036 | DIV14 | DIV17 | DIV30 | Dd2 | ECU | FAB9 | GB4 | HB3 | ICS | JCK | N140 | P93_24 | P94_40 | PAD | PC15 | PC26 | PC49 | SC27B

COc1ccc2c(c1)C(=O)N(CCc1ccc(S(=O)(=O)NC(=O)NC3CCCCC3)cc1)C(=O)C2(C)C
inactive: CP335 | DFO2036 | DIV14 | DIV17 | DIV30 | Dd2 | ECU | FAB9 | GB4 | HB3 | ICS | JCK | N140 | P93_24 | P94_40 | PAD | PC15 | PC26 | PC49 | SC27B

CC(O)COc1ccccc1 (stereo not given)
inactive: CP335 | DFO2036 | DIV14 | DIV17 | DIV30 | Dd2 | ECU | FAB9 | GB4 | HB3 | ICS | JCK | N140 | P93_24 | P94_40 | PAD | PC15 | PC26 | PC49 | SC27B

O=c1cc[nH]c(=O)[nH]1
inactive: CP335 | DFO2036 | DIV14 | DIV17 | DIV30 | Dd2 | ECU | FAB9 | GB4 | HB3 | ICS | JCK | N140 | P93_24 | P94_40 | PAD | PC15 | PC26 | PC49 | SC27B

OCC(O)CN1CCN(c2ccccc2)CC1 (stereo not given)
inactive: CP335 | DFO2036 | DIV14 | DIV17 | DIV30 | Dd2 | ECU | FAB9 | GB4 | HB3 | ICS | JCK | N140 | P93_24 | P94_40 | PAD | PC15 | PC26 | PC49 | SC27B

CCCCCCCCCCCCOS(=O)(=O)O
inactive: CP335 | DFO2036 | DIV14 | DIV17 | DIV30 | Dd2 | ECU | FAB9 | GB4 | HB3 | ICS | JCK | N140 | P93_24 | P94_40 | PAD | PC15 | PC26 | PC49 | SC27B

CCCCc1ncc(/C=C(\Cc2cccs2)C(=O)O)n1Cc1ccc(C(=O)O)cc1
inactive: CP335 | DFO2036 | DIV14 | DIV17 | DIV30 | Dd2 | ECU | FAB9 | GB4 | HB3 | ICS | JCK | N140 | P93_24 | P94_40 | PAD | PC15 | PC26 | PC49 | SC27B

Nc1nc2c(ncn2CCC(CO)CO)c(=O)[nH]1
inactive: CP335 | DFO2036 | DIV14 | DIV17 | DIV30 | Dd2 | ECU | FAB9 | GB4 | HB3 | ICS | JCK | N140 | P93_24 | P94_40 | PAD | PC15 | PC26 | PC49 | SC27B

NS(=O)(=O)c1cc2c(cc1Cl)NC(CSCc1ccccc1)=NS2(=O)=O
inactive: CP335 | DFO2036 | DIV14 | DIV17 | DIV30 | Dd2 | ECU | FAB9 | GB4 | HB3 | ICS | JCK | N140 | P93_24 | P94_40 | PAD | PC15 | PC26 | PC49 | SC27B

Nc1ccc(S(=O)(=O)NC(=O)c2ccccc2)cc1
inactive: CP335 | DFO2036 | DIV14 | DIV17 | DIV30 | Dd2 | ECU | FAB9 | GB4 | HB3 | ICS | JCK | N140 | P93_24 | P94_40 | PAD | PC15 | PC26 | PC49 | SC27B

CCCOC(=O)c1ccccc1
inactive: CP335 | DFO2036 | DIV14 | DIV17 | DIV30 | Dd2 | ECU | FAB9 | GB4 | HB3 | ICS | JCK | N140 | P93_24 | P94_40 | PAD | PC15 | PC26 | PC49 | SC27B

CC(O)CN(CCN(CC(C)O)CC(C)O)CC(C)O (stereo not given)
inactive: CP335 | DFO2036 | DIV14 | DIV17 | DIV30 | Dd2 | ECU | FAB9 | GB4 | HB3 | ICS | JCK | N140 | P93_24 | P94_40 | PAD | PC15 | PC26 | PC49 | SC27B

CC12CCC(CC1)C(C)(C)O2
inactive: CP335 | DFO2036 | DIV14 | DIV17 | DIV30 | Dd2 | ECU | FAB9 | GB4 | HB3 | ICS | JCK | N140 | P93_24 | P94_40 | PAD | PC15 | PC26 | PC49 | SC27B

O=C(O)COc1nn(Cc2ccccc2)c2ccccc12
inactive: CP335 | DFO2036 | DIV14 | DIV17 | DIV30 | Dd2 | ECU | FAB9 | GB4 | HB3 | ICS | JCK | N140 | P93_24 | P94_40 | PAD | PC15 | PC26 | PC49 | SC27B

O=Cc1ccccc1C=O
inactive: CP335 | DFO2036 | DIV14 | DIV17 | DIV30 | Dd2 | ECU | FAB9 | GB4 | HB3 | ICS | JCK | N140 | P93_24 | P94_40 | PAD | PC15 | PC26 | PC49 | SC27B

C[C@@H]1CN(c2c(F)c(F)c3c(=O)c(C(=O)O)cn(C4CC4)c3c2F)C[C@H](C)N1
inactive: CP335 | DFO2036 | DIV14 | DIV17 | DIV30 | Dd2 | ECU | FAB9 | GB4 | HB3 | ICS | JCK | N140 | P93_24 | P94_40 | PAD | PC15 | PC26 | PC49 | SC27B

NC(CSCC(=O)O)C(=O)O (stereo not given)
inactive: CP335 | DFO2036 | DIV14 | DIV17 | DIV30 | Dd2 | ECU | FAB9 | GB4 | HB3 | ICS | JCK | N140 | P93_24 | P94_40 | PAD | PC15 | PC26 | PC49 | SC27B

C[C@](N)(Cc1ccc(O)cc1)C(=O)O
inactive: CP335 | DFO2036 | DIV14 | DIV17 | DIV30 | Dd2 | ECU | FAB9 | GB4 | HB3 | ICS | JCK | N140 | P93_24 | P94_40 | PAD | PC15 | PC26 | PC49 | SC27B

CC1(C)OC(=O)NC1=O
inactive: CP335 | DFO2036 | DIV14 | DIV17 | DIV30 | Dd2 | ECU | FAB9 | GB4 | HB3 | ICS | JCK | N140 | P93_24 | P94_40 | PAD | PC15 | PC26 | PC49 | SC27B

CC1(C)CO[C@@H](CC(=O)O)CN1
inactive: CP335 | DFO2036 | DIV14 | DIV17 | DIV30 | Dd2 | ECU | FAB9 | GB4 | HB3 | ICS | JCK | N140 | P93_24 | P94_40 | PAD | PC15 | PC26 | PC49 | SC27B
